Compound activity as filed in PubChem.
Compounds with a hit are over-represented: about 1.1% of the library has one in this group of screens.
TrxR1 inh-1: inhibitors of rat thioredoxin reductase 1 | AID 588453 | O89049 | actives 1% (n = 390,000) | recombinant rTrxR1, NADPH fluorescence consumption, selenite substrate | Potency, µM (doses to about 114 µM), most hits filed as inhibitors; further: nearly all actives have a fitted effect of over 65% in size
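Rat TrxR1 (90 nM in the dispensed reagent) was pre-reduced with 400 uM NADPH for 5 min at room temperature, then incubated with compound for 15 min. After 400 uM selenite was added, NADPH fluorescence (Ex 340/Em 450 nm) was followed for 8 min.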
GALK inhibitor: blocks human galactokinase activity; P51570; Purified GALK, Kinase-Glo residual ATP luminescence; Potency, µM (top dose mostly 57.5 µM), usual class: inhibitors; actives 0.007% (n = 270,000); AID 1868
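Human GALK (5 nM) with 35 uM ATP and 100 uM galactose in 20 mM HEPES pH 8.0, 5 mM MgCl2, 60 mM NaCl, 1 mM DTT, 0.01% BSA. After 1 h at room temperature, leftover ATP was read by Kinase-Glo Plus luminescence.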
PI4K2A block: inhibitors of human PI4K2A. AID 1346378. purified PI4K2A, ADP-Glo luminescence, 1 h; hits give low values. Q9BTU6. actives 0.13% (n = 420,000). activity change, negative = inhibition, % at 76.9 µM; in the data active means activity change below about -50%; inconclusive means mostly about -30% to -49%
Target sequence (Q9BTU6 whole entry, looked up): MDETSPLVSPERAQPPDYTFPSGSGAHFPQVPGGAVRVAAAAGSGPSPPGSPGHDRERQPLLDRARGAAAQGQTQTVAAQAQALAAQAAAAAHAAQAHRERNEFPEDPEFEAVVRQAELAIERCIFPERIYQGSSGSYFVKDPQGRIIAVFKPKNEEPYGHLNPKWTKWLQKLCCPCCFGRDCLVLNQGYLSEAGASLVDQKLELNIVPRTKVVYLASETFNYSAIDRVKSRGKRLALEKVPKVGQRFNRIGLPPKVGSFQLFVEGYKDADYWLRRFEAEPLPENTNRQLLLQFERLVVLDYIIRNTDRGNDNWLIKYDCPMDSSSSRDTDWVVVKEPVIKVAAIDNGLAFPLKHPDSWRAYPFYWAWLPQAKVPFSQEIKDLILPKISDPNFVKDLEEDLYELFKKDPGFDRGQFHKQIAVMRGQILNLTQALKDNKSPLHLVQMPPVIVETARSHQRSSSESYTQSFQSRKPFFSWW
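PI4K2A activity was measured by ADP-Glo luminescence: enzyme (4 ug/mL stock) and phosphatidylinositol (1.2 mM stock) in Tris pH 7.5/MgCl2/EGTA/Triton X-100 buffer were reacted with ATP (300 microM stock) for one hour at ambient temperature.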
LDHA block: blocks human lactate dehydrogenase A | activity change, % (values are at about 110 or 230 µM) | purified LDHA, NADH/diaphorase-resazurin fluorescence; hits give low values | actives 0.15% (n = 480,000) | P00338; in the data active means activity change below about -30%; inconclusive means mostly about -25% to -30%
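LDH5 2 nM; NADH 0.06 mM, pyruvate 0.2 mM; 200 mM Tris pH 7.4, EDTA, Tween-20; 5 min RT. Detection: diaphorase 0.133 mg/mL + resazurin 37 µM, fluorescence ex540/em590 at 0 and 20 min; normalized to enzyme-free and DMSO wells.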
TrxR1 substrate: rat thioredoxin reductase 1 substrate activity. purified TrxR1 substrate turnover, NADPH consumption readout. actives 0.01% (n = 390,000). O89049. Potency, µM (top dose mostly 114 µM). AID 588456; further: nearly all actives have a fitted effect of over 50% in size
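Rat TrxR1, dispensed at 90 nM, was prereduced with 400 uM NADPH (final) for 5 min at ~22 deg C, then incubated with compound 15 min before 400 uM selenite. A first-read NADPH fluorescence drop versus no-compound background flagged substrates.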
a7 integrin act: activates integrin-mediated alleviation for muscular dystrophy | alpha7betagal myoblasts, beta-gal FDG fluorescence, 48 h | Potency, µM (titrated, usually from 38.3 µM), usual class: activators | actives 0.064% (n = 350,000); further: nearly all actives have a fitted effect of over 60% in size
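alpha7betagal+/- myoblasts (passage 13, 250/well) treated 48 h at 37C with compounds at 1:260 dilution of DMSO stock. Lysed, then beta-galactosidase activity read as FDG fluorescence (ex 480/em 540) after 30 min, with pre-read for autofluorescence.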
HepG2 tox: reduces HepG2 viability in TRb-SRC2 counter-screen | AID 2447 | Potency, µM | HepG2 viability, ATP luminescence (CellTiter-Glo), 72 h | shares compounds with TrxR1 inh-1 | actives 50% (n = 40); calls by dose curve
GR inh: inhibits human glutathione reductase in TrxR1 counterassay | shares compounds with TrxR1 inh-1 | purified GR, DTNB reduction absorbance 405 nm kinetic | activity change, negative = inhibition, % at 57.1 µM | 55 tested, under 10 active | AID 652020
TrxR1 inh-2: validation of rat thioredoxin reductase 1 inhibitors; shares compounds with TrxR1 inh-1; recombinant TrxR1, NADPH fluorescence consumption, selenite substrate; Potency, µM, actives largely listed as inhibitors; actives 50% (n = 55); AID 652023
TrxR1 insulin MOA: inhibits TrxR1-driven insulin reduction. AID 652037. Potency, µM. TrxR1 Trx-coupled insulin reduction, NADPH absorbance 340 nm. shares compounds with TrxR1 inh-1. actives 20% (n = 55);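 active means compounds with a measured potency under 100 micromolar; inconclusive means filed, but no rule given; inactive means potency at or above that, or unmeasurable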
TrxR1 inh-3: rat thioredoxin reductase 1 inhibition, DTNB assay; purified TrxR1, DTNB reduction, A412; actives 90% (n = 55); Potency, µM; shares compounds with TrxR1 inh-1;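 active means a half-inhibiting concentration could be measured and was below 100 µM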
Numbers stand for hits; n = inactive; u = inconclusive; x = not tested or not shown. Unless noted, the call rests on the fitted dose curve; in most records, active means well fitted curve in the direction sought with a large enough effect; inconclusive means small, poorly fitted or top-dose-only effect, or another doubt; inactive means no such curve, though single readings can be large; an effect the other way counts as inactive or inconclusive.

SMILES	TrxR1 inh-1	GALK inhibitor	PI4K2A block	LDHA block	TrxR1 substrate	a7 integrin act	GR inh	TrxR1 inh-2	TrxR1 insulin MOA	TrxR1 inh-3	others
Cc1ccc(CNC(Cc2c[nH]c3ccccc23)C(=O)O)cc1 (stereo unspecified)	x	x	x	n	x	x	x	x	x	x
CS(=O)(=O)c1ccc(C(=O)OCC(=O)N2CCCCC2)cc1[N+](=O)[O-]	x	x	x	x	x	x	x	x	x	x	HepG2 tox=21µM
COc1cccc(-n2nc(C(N)=O)c(O)cc2=O)c1	n	n	n	n	n	n	x	x	x	x
O=C(NCCc1ccco1)c1nnc(C(=O)Nc2cccc(Cl)c2)s1	x	x	x	n	x	x	x	x	x	x
CN(C)S(=O)(=O)c1ccccc1CNS(=O)(=O)c1ccc2c(c1)CCCC2	x	x	x	n	x	x	x	x	x	x
O=C(c1ccccc1)[C@@H]1[C@@H]2C(=O)N(c3ccc(F)cc3)C(=O)[C@@H]2C2CCCN21 (stereo partly specified)	50µM	n	n	n	n	n	n	u	n	7.4µM
Cc1ccc(-c2nc(C)sc2CC(=O)NCc2ccco2)cc1	50µM	n	n	n	n	n	n	5.3	n	10µM
O=C(CSc1nnc(Cc2ccccc2)o1)Nc1ccc(Br)c(Cl)c1	x	x	x	n	x	x	x	x	x	x
O=[N+]([O-])c1ccc(Cl)c(S(=O)(=O)Nc2cccc(S(=O)(=O)NC3=NCCC3)c2)c1	2.5µM	x	n	n	n	n	n	0.6	n	0.051µM
COc1c(Cl)cc(Cl)cc1CNCc1cccnc1	x	x	x	n	x	x	x	x	x	x
Cc1nc(C(=O)O)c(C(=O)O)nc1C	x	x	x	n	x	x	x	x	x	x
Cc1cccc(N2CCN(c3cc(C)nc4nnnn34)CC2C)c1 (stereo unspecified)	32µM	n	n	n	n	n	n	u	84µM	0.11µM
CCOc1cc(CNc2ccc(N3CCCC3)cc2)cc(Cl)c1OC	3.5µM	x	n	n	n	n	n	u	n	8µM
Cc1ccccc1NC(=S)NC(=O)CCc1ccccc1	13µM	n	n	n	n	n	n	3	n	36µM
COC(=O)c1ccc(C2c3c(oc4ccccc4c3=O)C(=O)N2CCCN2CCOCC2)cc1 (stereo unspecified)	10µM	n	n	n	n	n	n	u	n	1.2µM
CCCn1c(N)c(C(c2ccc(OC)cc2)N2CCN(c3ccccc3)CC2)c(=O)[nH]c1=O (stereo unspecified)	10µM	n	n	n	n	n	n	u	n	0.17µM
CC(=O)N1c2ccc(S(=O)(=O)NCCC(=O)N(C)Cc3ccco3)cc2CC1C (stereo unspecified)	x	x	x	n	x	x	x	x	x	x
CCOC(=O)c1c(C)oc2c1c(CN1CCN(C(=O)OCC)CC1)c(O)c1ccccc12	1.6µM	n	n	n	n	n	n	u	n	0.33µM
Oc1cc2c(cc1CN1CCN(c3ncccn3)CC1)OCO2	25µM	n	n	n	n	n	n	u	n	n
O=C(O)c1ccc(CNCc2cccc(OCc3ccc(F)cc3)c2)cc1	n	x	n	n	n	n	x	x	x	x
Cc1cc2nc(Sc3c([N+](=O)[O-])nc(C)n3Cc3ccccc3)[nH]c2cc1C	7.1µM	n	n	n	n	n	n	3	32µM	0.013µM
CCOC(=O)c1c(C)oc2c1c(CN1CCN(CCO)CC1)c(O)c1ccccc12	1.1µM	n	n	n	n	n	n	0.3	n	0.77µM
